Entries with a potency or affinity are not part of this list. The source made the active and inactive calls.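 The calls were made as follows: active = compounds with a tight curve fit, inhibition span over 25% and half-maximal concentration below 10 µM; inactive = the rest.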
What follows are compounds tested against Beta-adrenergic receptor kinase 1 (Homo sapiens) (UniProt P25098) (assay: Second cherry pick dose-response of GRK2-aptamer binding blockers, biochemical bead flow cytometry (AID 504815)). Settings: biotinylated GRK2 beads, FAM-aptamer displacement; series mostly up to 33 µM.
Sequence of Beta-adrenergic receptor kinase 1 (Homo sapiens) (P25098 whole entry, looked up): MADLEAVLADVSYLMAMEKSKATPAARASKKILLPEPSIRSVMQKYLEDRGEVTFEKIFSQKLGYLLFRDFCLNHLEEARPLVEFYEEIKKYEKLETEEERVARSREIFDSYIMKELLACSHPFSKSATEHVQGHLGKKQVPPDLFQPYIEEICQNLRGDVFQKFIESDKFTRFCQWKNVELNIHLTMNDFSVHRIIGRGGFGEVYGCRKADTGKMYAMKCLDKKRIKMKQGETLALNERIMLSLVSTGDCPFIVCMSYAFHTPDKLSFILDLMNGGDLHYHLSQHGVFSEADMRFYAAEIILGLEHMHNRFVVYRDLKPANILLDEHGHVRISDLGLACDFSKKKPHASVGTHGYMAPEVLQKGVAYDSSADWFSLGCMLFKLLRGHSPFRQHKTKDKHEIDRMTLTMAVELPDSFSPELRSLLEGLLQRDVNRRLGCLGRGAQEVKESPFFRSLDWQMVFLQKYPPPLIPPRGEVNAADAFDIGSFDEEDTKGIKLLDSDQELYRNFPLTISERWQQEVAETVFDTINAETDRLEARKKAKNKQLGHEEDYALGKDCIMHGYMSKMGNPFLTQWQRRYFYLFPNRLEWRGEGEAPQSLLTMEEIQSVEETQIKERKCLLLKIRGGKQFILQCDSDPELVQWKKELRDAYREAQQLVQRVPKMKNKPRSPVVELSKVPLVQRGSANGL

Compound | outcome
C#CCSc1nc2sc3c(c2c(=O)n1C)CCC3 | inactive
CCN(CC)c1ccc(NC(=O)CCS(=O)(=O)c2ccc(Br)cc2)c(C)c1 | inactive
O=C(CCS(=O)(=O)c1ccc(Br)cc1)NCc1ccc(F)cc1 | inactive
CCc1ccccc1NC(=O)CCS(=O)(=O)c1ccc(Br)cc1 | inactive
CCOc1ccccc1NC(=O)CCS(=O)(=O)c1ccc(Br)cc1 | inactive
COc1ccc(CNC(=O)CCS(=O)(=O)c2ccc(Br)cc2)cc1 | inactive
CCc1ccccc1NC(=O)CCS(=O)(=O)c1ccc(OC)cc1 | inactive
COc1ccc(-c2csc3nc(-c4ccc(C)cc4)oc(=O)c23)cc1OC | inactive
O=C(CCS(=O)(=O)c1ccc(Br)cc1)Nc1ccc(Br)cc1F | inactive
COc1ccc(Cl)cc1NC(=O)CCS(=O)(=O)c1ccc(Br)cc1 | inactive
CCOc1ccc(NC(=O)CCS(=O)(=O)c2ccc(Br)cc2)cc1 | inactive
Cc1ccccc1NC(=O)CCS(=O)(=O)c1ccc(Br)cc1 | inactive
COc1ccc([N+](=O)[O-])cc1NC(=O)CCS(=O)(=O)c1ccc(Br)cc1 | inactive
O=C(CCS(=O)(=O)c1ccc(Br)cc1)NCc1cccs1 | inactive
O=C(CCS(=O)(=O)c1ccc(Br)cc1)NCCc1ccccc1 | inactive
O=C(CCS(=O)(=O)c1ccc(Br)cc1)NCc1ccco1 | inactive
COC(=O)c1ccc(NC(=O)CCS(=O)(=O)c2ccc(Br)cc2)cc1 | inactive
O=C(CCS(=O)(=O)c1ccc(Br)cc1)NC1CCCC1 | inactive
O=C(CCS(=O)(=O)c1ccc(Br)cc1)NCCc1ccc(Cl)cc1 | inactive
O=C(CCS(=O)(=O)c1ccc(Br)cc1)Nc1cc(F)ccc1F | inactive

Source: PubChem BioAssay AID504815 (NMMLSC, 2011)
